Measured values taken from the supplement of paper PMC13172266.
Counter-ions that a name gives are not always drawn.

Experiments:
Experiment in all cases: cell proliferation relative to vehicle (% of vehicle); higher = less growth inhibition
Details in all cases: 72 h
[1] = system: U2932 TK216-resistant clone 2
In short: (§1)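 Parental U2932 cells (ABC-DLBCL) and two clones made resistant to an ETS-targeting agent by almost a year of repeated exposure were treated for 72 h with 348 targeted inhibitors at 500 nM or 50 nM. MTT was then applied for 4 h, the reaction was stopped with 25% SDS, and absorbance was measured on a Cytation 3. Values express proliferation as percent of proliferating cells compared with DMSO vehicle.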

[2] = system: U2932 TK216-resistant clone 3
In short: as §1

[3] = system: U2932 parental
In short: as §1

Structure (SMILES) | cell proliferation ([1]; 50 nM) | cell proliferation ([1]; 500 nM) | cell proliferation ([2]; 50 nM) | cell proliferation ([2]; 500 nM) | cell proliferation ([3]; 50 nM) | cell proliferation ([3]; 500 nM)
CCOC(=O)C1=C(N)Oc2ccc(Br)cc2C1C(C#N)C(=O)OCC (configuration not stated) | 103 | 95.7 | 109 | 100 | 98.4 | 97.6
CC[C@@]1(O)C(=O)OCc2c1cc1n(c2=O)Cc2cc3cc(O)ccc3nc2-1 [(S)-10-Hydroxycamptothecin] | 4.11 | 1.46 | 7.4 | 5.84 | 2.21 | 0.765
CCN(c1cc(-c2ccc(CN3CCOCC3)cc2)cc(C(=O)NCc2c(C)cc(C)[nH]c2=O)c1C)C1CCOCC1 | 92.4 | 80.1 | 96.4 | 87.6 | 89.5 | 82.5
CCCC(CCC)C(=O)O [Valproic acid sodium salt (Sodium valproate)] | 98.2 | 101 | 103 | 94.2 | 106 | 97.6
CC[C@H](NC(=O)[C@H](C)NC)C(=O)N1C[C@@H](O)C[C@H]1Cc1c(-c2[nH]c3cc(F)ccc3c2C[C@@H]2C[C@H](O)CN2C(=O)[C@H](CC)NC(=O)[C@H](C)NC)[nH]c2cc(F)ccc12 [Birinapant] | 102 | 100 | 99.4 | 90.9 | 103 | 101
Oc1cccc(-c2nc(N3CCOCC3)c3oc4ncccc4c3n2)c1 | 97.4 | 45.4 | 94.2 | 46.3 | 92.1 | 48
COc1cccc(-c2cc(F)ccc2C2Cc3nc(N)nc(C)c3C(=O)N2)n1 (configuration not stated) | 6.3 | 4.81 | 22.6 | 18.7 | 7.13 | 6.37
COc1cc2nccc(Oc3ccc(NC(=O)C4(C(=O)Nc5ccc(F)cc5)CC4)cc3)c2cc1OC [Cabozantinib malate (XL184)] | 109 | 109 | 102 | 95.7 | 109 | 103
COc1cc(F)c(F)c(Nc2ccc(I)cc2F)c1NS(=O)(=O)C1(C[C@H](O)CO)CC1 [Refametinib (RDEA119, Bay 86-9766)] | 104 | 92.6 | 105 | 97.1 | 92.8 | 96.2
O=C(O)CC[C@H]1CC[C@@](c2cc(F)ccc2F)(S(=O)(=O)c2ccc(Cl)cc2)CC1 | 102 | 109 | 105 | 106 | 93.5 | 93.2
C[C@@H]1CCN(C(=O)CC#N)C[C@@H]1N(C)c1ncnc2[nH]ccc12 | 102 | 104 | 113 | 98.5 | 109 | 107
C[C@]12CC[C@@H]3c4ccc(O)cc4C[C@@H](CCCCCCCCC[S+]([O-])CCCC(F)(F)C(F)(F)F)[C@H]3[C@@H]1CC[C@@H]2O (some centres not stated) [Fulvestrant] | 98.2 | 101 | 103 | 104 | 98.8 | 93.9
COC(=O)Nc1ccc(-c2nc(N3CCOCC3)c3cnn(C4CCN(C(=O)OC)CC4)c3n2)cc1 | 107 | 55.1 | 101 | 56.4 | 101 | 46.9
CN(C)CCOc1ccc(-c2nc(-c3ccncc3)c(-c3ccc4c(c3)CC/C4=N\O)[nH]2)cc1 | 93.3 | 89.5 | 96.6 | 97.4 | 93.3 | 94.8
C#Cc1cccc(Nc2ncnc3cc(OC)c(OCCCCCCC(=O)NO)cc23)c1 | 93.7 | 43.4 | 96.3 | 52.5 | 89.5 | 43.9
N#Cc1c(Oc2ccc(F)c(NC(=O)Cc3cccc(C(F)(F)F)c3)c2)ccc2nc(NC(=O)C3CC3)sc12 | 104 | 92.8 | 107 | 103 | 95.9 | 98.6
CNC(=O)c1cc(Oc2ccc(NC(=O)Nc3ccc(Cl)c(C(F)(F)F)c3)c(F)c2)ccn1 [Regorafenib (BAY 73-4506)] | 103 | 116 | 105 | 107 | 105 | 105
CCn1c(-c2nonc2N)nc2c(C#CC(C)(C)O)ncc(OC[C@H]3CCCNC3)c21 | 91.1 | 54.1 | 97 | 66.9 | 90.5 | 58.6
CC(C)(C)c1cc(NC(=O)Nc2ccc(-c3cn4c(n3)sc3cc(OCCN5CCOCC5)ccc34)cc2)no1 [Quizartinib (AC220)] | 95.7 | 97.3 | 95 | 90.2 | 101 | 102
Cc1cc(N2CCOCC2)cc2[nH]c(-c3c(NC[C@@H](O)c4cccc(Cl)c4)cc[nH]c3=O)nc12 | 110 | 96 | 100 | 92.8 | 102 | 100
CC(=O)O[C@H]1C(=O)[C@@]2(C)[C@H]([C@H](OC(=O)c3ccccc3)[C@]3(O)C[C@H](OC(=O)[C@H](O)[C@@H](NC(=O)c4ccccc4)c4ccccc4)C(C)=C1C3(C)C)[C@]1(OC(C)=O)CO[C@@H]1C[C@@H]2O [Paclitaxel] | 11.2 | 14.3 | 6.88 | 4.73 | 11.2 | 9.85

Structure (SMILES) | cell proliferation ([1]; 50 nM) | cell proliferation ([1]; 500 nM) | cell proliferation ([2]; 50 nM) | cell proliferation ([2]; 500 nM) | cell proliferation ([3]; 50 nM) | cell proliferation ([3]; 500 nM)
CCc1nc(-c2cccc(C)c2)c(-c2ccnc(NC(=O)c3ccccc3)c2)s1 | 103 | 97.7 | 98.4 | 103 | 104 | 101
COc1ccc(-c2nc(N3CCOCC3)c3sc(CN(C)c4ncc(C(=O)NO)cn4)cc3n2)cn1 | 0.345 | 2.02 | 3.18 | 9.31 | 0.767 | 3.78
Oc1ccc(Nc2nc(-c3ccc(Cl)cc3)cs2)cc1 | 109 | 94.9 | 111 | 103 | 97 | 95.5
CN1CCCN(C(=O)c2cccc(-c3ccc(/C=C4/C(=O)Nc5ccc(Cl)cc54)o3)c2)CC1 | 105 | 80.8 | 97 | 88.5 | 104 | 96.5
COC1=CC(c2cc3ccccc3[nH]2)=N/C1=C\c1[nH]c(C)cc1C [Obatoclax Mesylate (GX15-070)] | 94.8 | 1.6 | 102 | 8.59 | 75.2 | 2.95
CN(NC(=O)CC(=O)NN(C)C(=S)c1ccccc1)C(=S)c1ccccc1 [Elesclomol (STA-4783)] | 0.164 | -0.212 | -0.901 | -3.67 | 0.103 | -1.37
C[C@@H](O[C@H]1OCCN(Cc2n[nH]c(=O)[nH]2)[C@H]1c1ccc(F)cc1)c1cc(C(F)(F)F)cc(C(F)(F)F)c1 [Aprepitant] | 109 | 106 | 101 | 97.4 | 108 | 98.5
COc1ccc(-c2ccc3ncc4c(c3c2)n(-c2ccc(N3CCNCC3)c(C(F)(F)F)c2)c(=O)n4C)cn1 | 15.8 | -0.777 | 30.9 | 0.399 | 19.7 | 1.95
C=CCc1ccc(O)c(-c2ccc(O)c(CC=C)c2)c1 [Honokiol] | 108 | 111 | 104 | 102 | 100 | 106
COc1ccccc1OCC(O)CN1CCN(CC(=O)Nc2c(C)cccc2C)CC1 (configuration not stated) [Ranolazine] | 97.6 | 91.3 | 95 | 101 | 106 | 99.1
NC(=O)Nc1cc(-c2cccc(F)c2)sc1C(=O)N[C@H]1CCCNC1 | 89.8 | 13.6 | 91.8 | 18.9 | 83 | 11.5
CNCc1ccc(-c2[nH]c3cc(F)cc4c3c2CCNC4=O)cc1 | 101 | 94.9 | 99.8 | 108 | 96.6 | 93.4
CCCNC(=O)c1cn2ncnc(Nc3cc(C(=O)NC4CC4)ccc3C)c2c1C | 104 | 98.2 | 105 | 103 | 103 | 98.7
Cc1cn([C@H]2O[C@@H](CO)[C@H](O)[C@H]2F)c(=O)[nH]c1=O [Clevudine] | 100 | 103 | 96.2 | 103 | 98.8 | 96.8
CCO[C@@H]1OC(=O)C[C@@H]1NC(=O)[C@@H]1CCCN1C(=O)[C@@H](NC(=O)c1ccc(N)c(Cl)c1)C(C)(C)C | 105 | 105 | 101 | 102 | 95.4 | 98.2
Cc1cc(C(C)Nc2ccccc2)c2nc(N3CCOCC3)cc(=O)n2c1 (configuration not stated) | 103 | 101 | 105 | 98.3 | 102 | 92.9
CC(C)N(CCCNC(=O)Nc1ccc(C(C)(C)C)cc1)C[C@H]1O[C@@H](n2cc(Br)c3c(N)ncnc32)[C@H](O)[C@@H]1O | 108 | 100 | 105 | 96.1 | 96.7 | 100
CO[C@H]1C[C@@H]2CC[C@@H](C)[C@@](O)(O2)C(=O)C(=O)N2CCCC[C@H]2C(=O)O[C@H]([C@H](C)C[C@@H]2CC[C@@H](O)[C@H](OC)C2)CC(=O)[C@H](C)/C=C(\C)[C@@H](O)[C@@H](OC)C(=O)[C@H](C)C[C@H](C)/C=C/C=C/C=C/1C [Rapamycin (Sirolimus)] | 62.4 | 62.1 | 60.3 | 59.4 | 58.2 | 58.9
O=C1NC(=O)C(c2ccccc2[N+](=O)[O-])=C1Nc1ccc(O)c(Cl)c1 | 111 | 113 | 110 | 105 | 108 | 101
O=c1[nH]nc(Sc2ncc([N+](=O)[O-])s2)n1-c1ccc2c(c1)OCCO2 | 98.1 | 94.6 | 102 | 97.9 | 100 | 99.3
OCCn1cc(-c2cnc3nnn(Cc4ccc5ncccc5c4)c3n2)cn1 | 111 | 107 | 105 | 107 | 99.4 | 104
